TDP1 cell noCPT: qHTS for Inhibitors of human tyrosyl-DNA phosphodiesterase 1 (TDP1): qHTS in cells in absence of CPT; DT40 Tdp1-/- hTDP1 cells, no CPT, ATP luminescence, 48 h; Potency, µM (doses to about 46.2 µM), without a hit: at the highest dose activity change, negative = growth inhibition, actives largely listed as inhibitors; actives 15% (n = 420,000); also: % is scaled to controls: 0 for no effect and ±100 for the full control effect; nearly all actives have a fitted effect of over 55% in size
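Seeded 400 DT40-hTDP1 cells/well (vehicle DMSO, no 20 nM CPT); pinned compounds; ≥48 hr at 37 °C; CellTiter-Glo luminescence as viability measure.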
TDP1 cell CPT: growth inhibition of DT40 Tdp1-/-;hTDP1 cells with camptothecin (screen for TDP1 inhibitors); actives 12% (n = 420,000); chicken DT40 Tdp1-/-;hTDP1 cells + 20 nM CPT, ATP luminescence, 48 h; Potency, µM (top dose mostly 46.2 µM), inactives show top-dose activity change, negative = growth inhibition, hits mostly inhibitors; AID 686979; also: % is scaled to controls: 0 for no effect and ±100 for the full control effect; nearly all actives have a fitted effect of over 55% in size
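Chicken DT40 Tdp1-/- cells stably complemented with human TDP1 were seeded at 400 cells/well in medium containing 20 nM camptothecin, exposed to pin-transferred compounds, and grown at 37 °C for at least 48 hr. Viability was read as ATP luminescence.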
TDP1 block: TDP1 (human) enzyme inhibition; recombinant TDP1, AlphaScreen DNA substrate cleavage; Potency, µM (top dose mostly 130 µM), for inactives: at the highest dose activity change, negative = inhibition, hits mostly inhibitors; actives 0.28% (n = 350,000); also: % is scaled to controls: 0 for no effect and ±100 for the full control effect; nearly all actives have a fitted effect of over 40% in size
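AlphaScreen read-out: signal falls as enzyme removes the 3' tyrosine-FITC from a 5'-biotinylated DNA oligo (15 nM, 5 min, RT). Enzyme was E. coli-made recombinant Tdp1 at 1 nM, exposed to compound for 15 min beforehand; beads 10 ug/ml, 10 min.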
ClpP mod: qHTS Assay for Activators of ClpP; ATP-dependent Clp protease proteolytic subunit (Bacillus subtilis (strain 168)), P80244; purified B. subtilis ClpP, FRET peptide cleavage, 20 min; Potency, µM (highest dose often 57.5 µM), without a hit: at the top dose activity change, negative = active; actives 1.9% (n = 340,000); AID 651965, 2013; active = well fitted falling curve with a large enough effect; inconclusive = small, poorly fitted or top-dose-only effect; inactive = no such curve, though single readings can be large or run the other way; also: the source files actives as falling curves though it sought activators and does not explain the sign; nearly all actives have a fitted effect of over 65% in size
Target sequence (P80244 whole entry, looked up): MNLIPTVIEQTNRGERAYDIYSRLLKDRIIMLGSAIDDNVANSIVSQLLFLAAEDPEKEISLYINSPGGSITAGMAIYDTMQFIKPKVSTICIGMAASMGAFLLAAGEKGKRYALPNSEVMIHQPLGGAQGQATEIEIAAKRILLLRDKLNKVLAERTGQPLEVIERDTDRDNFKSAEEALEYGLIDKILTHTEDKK
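Purified B. subtilis ClpP, 10 microg/mL final in Tris/HCl pH8 with KCl, BSA, glycerol and Tween-20, cleaved an Abz/nitrotyrosine-quenched decapeptide. Fluorescence (ex 320, em 430) was read at 0 and 20 min at room temperature. Delta was normalized to 5.8 microM ADEP and DMSO/no-enzyme controls.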
An asterisk follows results filed as active; ? = inconclusive; . = no result given. The list is not random: actives were taken first. Their share in the collection is about 17%. Unless noted, calls follow the shape of the dose curve; as a rule, active = well fitted curve in the direction sought with a large enough effect; inconclusive = small, poorly fitted or top-dose-only effect, or another doubt; inactive = no such curve, though single readings can be large; an effect the other way counts as inactive or inconclusive. Potency is read from the fitted curve at half-maximal effect.

SMILES	TDP1 cell noCPT	TDP1 cell CPT	TDP1 block	ClpP mod
CC(C)c1ccc(C2CC(c3ccc(Br)cc3)=NN2C(N)=S)cc1 (centres undefined)	9.2µM*	15µM*	8%	-3%
O=C(NCCOc1ccccc1Cl)c1cccc2c1C(=O)c1ccc(Cl)cc1S2(=O)=O	16µM*	23µM*	0%	2%
COC(=O)c1ccc(NC(=O)CNc2ccccc2)cc1	-5%	12%	-2%	.
O=C(COc1ccccc1F)N1CCN(S(=O)(=O)/C=C/c2ccccc2)CC1	?	-5%	4%	-3%
COc1ccc(-n2c(SCC(=O)Nc3ccccc3OC)nc(O)cc2=O)cc1	2%	8%	.	35µM*
CCOc1ccccc1N(C)S(=O)(=O)c1ccc2[nH]cc(C(=O)N(CCOC)CCOC)c(=O)c2c1	-24%	15%	.	.
O=C(N=Nc1c(O)[nH]c2ccccc12)c1ccccc1NS(=O)(=O)c1cccs1	-29%	16µM*	4%	-3%
Cc1cccc(COc2ccc(S(=O)(=O)N3CCOCC3)cc2[N+](=O)[O-])c1	-16%	-6%	0%	-2%
Cc1c(C(=O)Nc2cccc(C(F)(F)F)c2)oc2ccc(S(=O)(=O)N3CCC4(CC3)OCCO4)cc12	9.2µM*	15µM*	10%	-3%
O=C(C1CCCN(S(=O)(=O)c2cccc3nonc23)C1)N1CCC(Cc2ccccc2)CC1 (centres undefined)	18µM*	21µM*	3%	-3%
O=C1CCCC2=C1C(c1ccc(Cl)cc1)n1c(s/c(=C\c3ccc4ccncc4c3)c1=O)=N2 (centres undefined)	21µM*	?	2%	-1%
Cc1ccc(-c2nc3ccccc3n3c(C)nnc23)cc1	.	.	-6%	.
Cc1ccc(-c2ccc(SCC(=O)N3CCc4ccccc43)nn2)cc1	.	.	3%	.
c1cc2c(cc1-c1cnc3n1CCC3)OCCO2	?	18µM*	6%	?
O=C1CCC[C@@H]2Cc3nc4cc5c(cc4cc3[C@@H]3CCN1[C@H]23)OCO5	16µM*	18µM*	.	4%
O=C(C[n+]1cccc(Br)c1)c1ccc(I)cc1	-94%	2.2µM*	.	0%
CCN(CC)S(=O)(=O)c1ccc(-n2c(=O)c(C(C)C)c(C)n2C)cc1	?	-20%	-10%	.
Cc1ccc(OCCC(=O)OCC(=O)NCCNC(=O)COC(=O)CCOc2ccc(C)cc2)cc1	-14%	-9%	.	-1%
CCOCCCN1C(=O)CN(C2CCCCCC2)C(=O)C1c1ccc(OC)cc1 (centres undefined)	?	7.9µM*	2%	0%
COCCCNC(=O)c1ccccc1NS(=O)(=O)c1ccc(C)cc1	0%	-12%	2%	-29%
CN(C(=O)c1ccccc1Cl)C1CCCCC1	-18%	-7%	0%	-2%
Cn1cc(-c2nc3cnc(Oc4ccccc4)nc3n(CCC#N)c2=O)c2ccccc21	9%	12%	.	.
CC(CC(=O)O)Nc1ccccc1O (centres undefined)	?	21µM*	.	.
O=C(Cn1cc(COc2ccc(Cl)c(Cl)c2)nn1)NS(=O)(=O)c1ccccc1C(F)(F)F	-11%	-10%	.	1%
COc1ccc(C(=O)NCc2nnc(SCC(=O)Nc3cc(OC)ccc3OC)o2)cc1	31%	-1%	6%	-1%
SMILES	TDP1 cell noCPT	TDP1 cell CPT	TDP1 block	ClpP mod
COCC(C)n1c(C)cc(C(=O)CN2C(=O)NC3(CCCCC3C)C2=O)c1C (centres undefined)	21µM*	?	4%	1%
Cc1ccc(N(Cc2ccccc2)C(=O)c2cc(S(=O)(=O)N3CCOCC3)ccc2F)cc1	7.3µM*	18µM*	2%	1%
Cn1c2c(c(=O)n(C)c1=O)C(c1ccccc1Cl)C(C#N)=C(N)O2 (centres undefined)	-12%	-17%	4%	4%
COc1ccccc1N1CCN(/N=C/C(Cl)=C/c2ccccc2)CC1	16µM*	26µM*	9%	.
CCOc1ccc(C(=O)CN2CCN(S(=O)(=O)c3ccc(OC)cc3)CC2)cc1	?	18µM*	1%	-2%
CCC(=O)Nc1ccc2nc(SCCOc3ccc(C)cc3OC)sc2c1	15µM*	?	6%	-3%
